# The list is not random: actives were taken first. Their share in the collection is about 1.4%.
# S-ASM inh – blocks human secretory acid sphingomyelinase; P17405; placental ASM, HMU-PC fluorogenic substrate, 60 min; Potency, µM (highest dose often 57.5 µM), for inactives: top-dose activity change, negative = inhibition, hits mostly inhibitors; 340,000 tested, 0.006% active; AID 504937; also: potency is read from the fitted curve at half-maximal effect
#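 Fluorogenic HMU-PC substrate (9 uM final) is turned over by placental ASM in 60 min at 37 C after a 10 min compound preincubation. Reaction ended by alkaline stop (pH 10), with fluorescence read at 386/447 nm.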
# KCNH2 WT inh – inhibitors of human wildtype KCNH2 potassium channel. AID 720551. Q12809. U2OS, BacMam KCNH2, thallium flux FluxOr; active compounds read low. activity change, % at 1.84 µM. 340,000 tested, 0.37% active;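 active = maximum activity change below -70%; inconclusive = maximum activity change between -70% and -50%; inactive = maximum activity change above -50%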; also: % is scaled to controls: 0 for no effect and ±100 for the full control effect
# Target sequence (Q12809 whole entry, looked up): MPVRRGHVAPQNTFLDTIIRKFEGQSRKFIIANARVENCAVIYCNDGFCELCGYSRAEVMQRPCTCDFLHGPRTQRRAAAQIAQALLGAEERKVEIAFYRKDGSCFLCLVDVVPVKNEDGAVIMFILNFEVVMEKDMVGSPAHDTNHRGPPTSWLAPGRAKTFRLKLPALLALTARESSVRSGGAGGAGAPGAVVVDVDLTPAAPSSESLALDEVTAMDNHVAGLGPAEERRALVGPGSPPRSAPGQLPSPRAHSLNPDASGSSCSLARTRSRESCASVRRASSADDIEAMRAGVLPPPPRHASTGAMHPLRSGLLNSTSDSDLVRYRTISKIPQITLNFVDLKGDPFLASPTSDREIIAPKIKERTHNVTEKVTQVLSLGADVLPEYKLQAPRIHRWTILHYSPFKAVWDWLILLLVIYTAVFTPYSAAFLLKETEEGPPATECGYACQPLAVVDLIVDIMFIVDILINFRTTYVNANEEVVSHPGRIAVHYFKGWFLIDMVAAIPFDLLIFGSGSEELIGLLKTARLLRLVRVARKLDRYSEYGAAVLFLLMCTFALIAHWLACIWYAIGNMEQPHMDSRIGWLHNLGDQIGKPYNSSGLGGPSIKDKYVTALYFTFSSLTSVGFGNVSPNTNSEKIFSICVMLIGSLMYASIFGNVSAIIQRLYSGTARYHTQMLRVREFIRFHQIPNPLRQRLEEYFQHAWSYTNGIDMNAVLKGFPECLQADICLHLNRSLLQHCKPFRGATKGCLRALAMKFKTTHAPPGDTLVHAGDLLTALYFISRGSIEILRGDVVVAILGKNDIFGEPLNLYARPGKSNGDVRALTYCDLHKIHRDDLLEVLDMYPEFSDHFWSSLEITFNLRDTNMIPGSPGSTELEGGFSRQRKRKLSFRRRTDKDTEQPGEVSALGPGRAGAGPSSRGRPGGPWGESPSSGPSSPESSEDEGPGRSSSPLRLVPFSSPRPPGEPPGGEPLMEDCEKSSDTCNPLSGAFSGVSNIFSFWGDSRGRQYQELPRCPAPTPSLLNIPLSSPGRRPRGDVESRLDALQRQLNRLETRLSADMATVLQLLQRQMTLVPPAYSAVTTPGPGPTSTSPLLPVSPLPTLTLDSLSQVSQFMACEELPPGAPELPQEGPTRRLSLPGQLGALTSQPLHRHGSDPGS
#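 U2OS cells were transduced with wild-type KCNH2 virus (2.03 x 10^8 / mL) for 4 h at room temperature, then cultured overnight at 37 C. Thallium flux was read with FluxOr dye. Rate constants were normalized to DMSO controls.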
# KCNH2 3.1 block – inhibitors of human KCNH2 3.1 potassium channel isoform. U2OS KCNH2 3.1, thallium flux FluxOr; active compounds read low. activity change, % (tested at about 1.8 µM). 340,000 tested, 0.95% active;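 active = maximum activity change below -70%; inconclusive = maximum activity change from -70% to -50%; inactive = maximum activity change above -50%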;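 also: thallium influx rate constant from kinetic fluorescence after stimulation buffer; % is scaled to controls: 0 for no effect and ±100 for the full control effect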
#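 Channel expression came from 3.1 mutant virus (1.77 x 10^8 /mL) applied to suspended U2OS cells for 4 h. Flux was tracked with FluxOr dye plus Red40 quencher, and kinetic rate constants normalized to controls.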
# Mm-Cpn inhibitor – inhibitors of Methanococcus maripaludis chaperonin TRiC (MmCpn) | purified Mm-Cpn ATPase, ADP Transcreener TR-FRET | Potency, µM (series often up to 76.9 µM), for the others: top-dose activity, negative = inhibition, actives largely listed as inhibitors | 330,000 tested, 0.031% active | AID 504842; also: potency is read from the fitted curve at half-maximal effect; % is scaled to controls: 0 for no effect and ±100 for the full control effect; nearly all actives have a fitted effect of over 80% in size
#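 ATPase turnover read by TR-FRET ADP competition (Eu cryptate antibody/ADP-d2, 665/590 nm): 10uM ATP final, 25nM Mm-CPN final, 30 min 37degC after 10-min compound preincubation, pH 7.4 Tris/KCl/MgCl2/DTT buffer.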
# uPA generation – blocks generation of uPA at the cell surface | Potency, µM (highest dose often 38.3 µM), inactives show at the highest dose activity change, negative = inhibition, usual class: inhibitors | 330,000 tested, 0.31% active | cell surface uPA generation assay, qHTS; active = well fitted inhibition curve with a large enough effect; inconclusive = small, poorly fitted or top-dose-only effect; inactive = no such curve, though single readings can be large or run the other way; tested in mouse RAW 264.7 cells; also: potency is read from the fitted curve at half-maximal effect; % is scaled to controls: 0 for no effect and ±100 for the full control effect; nearly all actives have a fitted effect of over 55% in size
# p53 reactivator – re-activators of mutant p53. H1299 p53-A138V BP100-luciferase reporter, luminescence, 24 h. AID 504706. Potency, µM (titrated, usually from 92.2 µM), without a hit: at the top dose activity change, positive = activation, actives largely listed as activators. 320,000 tested, 0.063% active; also: potency is read from the fitted curve at half-maximal effect; % of control where 0% means no effect; nearly all actives have a fitted effect of over 45% in size
#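 H1299 (p53-null), stable ts p53-A138V + BP100-Luc; 1000 cells/well, Opti-MEM/10% FBS; cpd 4 pt, 1:5; 24 h, 37 deg C, 5% CO2; detection reagent 10 min RT; luminescence.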
# Numbers without * were called inactive; i = inactive; ? = inconclusive; / = not tested or not shown. Unless noted, calls follow the shape of the dose curve; as a rule, active = well fitted curve in the direction sought with a large enough effect; inconclusive = small, poorly fitted or top-dose-only effect, or another doubt; inactive = no such curve, though single readings can be large; an effect the other way counts as inactive or inconclusive.
SMILES,S-ASM inh,KCNH2 WT inh,KCNH2 3.1 block,Mm-Cpn inhibitor,uPA generation,p53 reactivator
COc1ccc(CNCCC(c2ccccc2)c2ccc3c(c2)OCO3)cc1 (stereo not given),-4%,-24,-81*,1%,-15%,-8%
O=C(NCC(=O)N1CCN(C(c2ccccc2)c2ccccc2)CC1)c1ccccc1F,3%,2,-12,-3%,3%,2%
CCOC(=O)N1CCN(S(=O)(=O)c2cc([N+](=O)[O-])ccc2C)CC1,-1%,22,8,-1%,0%,18%
O=S(=O)(c1ccc(Cl)cc1)N1CCC(O)(CN2CCN(Cc3ccccc3)CC2)CC1,0%,-19,-73*,-1%,-3%,24%
CC(C)(C)NC(=O)CN(C(=O)CCC(=O)Nc1nccs1)c1ccccc1F,/,-17,0,/,/,/
C#CCN(C[C@H]1[C@H](OC(=O)NC2CC2)[C@H](OC(=O)NC2CC2)C[C@@H](C(=O)OC)[C@H]1C(=O)OC)S(=O)(=O)c1ccc(C)cc1,/,2,0,/,/,/
CN(CCC1CCOCC1)C(=O)C1CCC(=O)N(CCc2ccccc2)C1 (stereo not given),0%,-4,-4,2%,24%,-2%
Cc1ccc(C(O)CN2C3=NCCN3c3ccccc32)cc1 (stereo not given),3%,33,-8,-2%,-12%,-6%
CCNC(=O)N(C)C[C@H]1N[C@@](Cc2ccccc2)(C(=O)OC)[C@H]2C(=O)N(C)C(=O)[C@@H]12,5%,1,-7,3%,10%,4%
Cc1cnc(NC(=O)CCc2ccccc2)s1,6%,-1,-7,-1%,10µM*,/
Cc1ccccc1NC(=O)COC(=O)C1C2CC3OC(=O)C1C3C2 (stereo not given),6%,-254*,-1,-6%,-2%,-2%
CC1CCCCN1S(=O)(=O)c1ccc(C(=O)Nc2sccc2C(N)=O)cc1 (stereo not given),-5%,-22,-96*,-4%,-4%,27%
CCN(CC)CCCN(C(=O)c1ccc(OC)cc1)c1nc(-c2ccc(OC)cc2)cs1,-3%,?,-95*,-5%,-8%,18%
O=C(CN1CCN(CC(=O)Nc2ccc(OCc3ccccc3)cc2)CC1)Nc1ccc(F)cc1,-6%,-103*,-94*,/,?,/
CN(C)CCNC(=O)/C(=C/c1ccc(-c2cccc([N+](=O)[O-])c2)o1)NC(=O)c1ccccc1,-1%,-13,-6,-1%,2%,-12%
O=C(NNC(=O)C(c1ccccc1)c1ccccc1)c1ccccc1O,/,0,0,/,/,/
CN(Cc1ccccc1)C(=O)c1ncn(C)c1C(=O)N(C)Cc1ccccc1,6%,/,/,0%,3%,2%
COc1ccc(/C=C/C2=CCN(Cc3ccc(OC)cc3)CC2)cc1,-2%,-33,-79*,0%,-4%,2%
COC(=O)c1ccc2cn[nH]c2c1,/,-6,-3,/,/,/
Cc1cc(=O)c(C(=O)O)cn1Nc1ccc(Cl)cc1,-1%,-1,10,0%,-2%,2%
CC(=O)Nc1ccc(NC(=O)Cc2ccc(S(=O)(=O)N3CCCCC3)cc2)cc1,1%,5,7,-2%,14%,-3%
O=C(N/N=C/c1cccc2nccnc12)c1ccccc1O,-2%,-9,-4,-1%,-1%,?
COc1ccc(COc2cc(-c3cccc(OC)c3)nc3ccc(NC(C)=O)cc23)cc1,-12%,1,-6,-1%,3%,0%
CN(C)C1=NC[C@H](Cc2ccccc2)N1CCCC1CCCC1,-6%,-32,-102*,-2%,4µM*,-5%
Nc1cccc(C#Cc2ccc3c(c2)C(=O)/C(=C/c2ccsc2)O3)c1,-3%,-3,-8,-1%,-9%,23%
SMILES,S-ASM inh,KCNH2 WT inh,KCNH2 3.1 block,Mm-Cpn inhibitor,uPA generation,p53 reactivator
CCCCc1c(O)nc(SCC(=O)N2CCOCC2)n(-c2ccc(C)cc2)c1=O,/,-10,7,/,/,/
O=C(CCc1nnc2ccc(NCc3ccccc3)nn12)NC1CCCC1,5%,-9,-75*,-4%,2%,17%
O=C(NC(=S)Nc1ccccc1Br)C1CCCC1,-6%,-13,9,3%,3%,28µM*
CCOC(=O)c1ccc(N2C(=O)CC(N3CCN(C/C=C/c4ccccc4)CC3)C2=O)cc1 (stereo not given),-4%,-84*,-101*,-3%,-1%,4%
COC1=C(Nc2ccccc2OC)C(=O)c2ccccc2C1=O,-1%,2,0,-6%,4%,-4%
CN1CCN(CC(=O)Nc2c(C(=O)c3ccccc3)oc3ccccc23)CC1,0%,-101*,-106*,-1%,-1%,-7%
CN(Cc1ccccc1)c1ncnc2sccc12,16%,-124*,-7,1%,-1%,-4%
Nc1cc(OC(=O)c2cccs2)nn1S(=O)(=O)c1ccccc1,-2%,-2,7,-2%,4%,-3%
CC1(C)N=C(c2ccccc2)C(c2ccccc2)=N1,4%,-8,-12,/,-9%,/
COc1ccc(N2C(=O)c3ccc(C(=O)Nc4cc(OC)ccc4OC)cc3C2=O)cc1,4%,9,-96*,1%,2%,3%
CC(=O)Nc1cc2nn(-c3ccccc3)nc2cc1C,13%,1,11,-5%,5µM*,/
CCCC(=O)N(Cc1cc(=O)[nH]c2ccccc12)c1cccc(C)c1,4%,-11,4,-20%,-3%,-7%
Cc1ccc(-c2nc3ccccn3c2NCc2ccc3c(c2)OCO3)cc1,206%,-14,-92*,-8%,-2%,10%
CCN(CC)c1nc(C=Cc2ccc(N(C)C)cc2)c2nccnc2n1,/,-107*,-99*,/,/,/
Cc1nc(N2CCN(c3ccccn3)CC2)c2c(C)c(C(=O)Nc3c(C)cc(Br)cc3C)sc2n1,-4%,1,-80*,-14%,0%,-5%
Cc1nnnn1/C(=C\c1ccccc1)C(=O)OCC(=O)NC1CCCCC1,4%,16,4,1%,7.9µM*,-22%
Cc1ccnc(NC(=O)c2cccc(S(=O)(=O)N3CCN(c4ccc(F)cc4)CC3)c2)c1,-1%,-26,-72*,-4%,-4%,10%
CCn1cnc2cc(NCc3ccc(Br)cc3)ccc21,-1%,13,-25,-1%,-2%,?
CN1CCN(c2ccc(S(=O)(=O)N3CCOCC3)cc2NC(=O)Cc2ccccc2F)CC1,0%,10,-13,1%,-9%,-1%

# Screening results (PubChem BioAssay)
